Consider 17 compounds from PubChem BioAssay.

Experiment [1] concerns the target Nuclear receptor coactivator 3 (Homo sapiens) (UniProt Q9Y6Q9). Briefly: SRC3 coactivator transcriptional activity inhibitors, confirmation, cell-based, luminescence, quadruplicate (AID 588792;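 active = mean inhibition over 43.08%, the solvent-only control mean plus 3 SD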;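 also: 0% = DMSO treated cells and 100% = gossypol at 36 µM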). Particulars: HEK293 GAL4-SRC3 luciferase reporter, at 3.6 µM, hits give high values. A general note: Reporter assays use an easily measured gene product as a stand-in for the process of interest.

In experiment [2] the test system is transactivating tegument protein VP16 (Human herpesvirus 1), Gal4-VP16 luciferase reporter. Briefly: VP16 transactivation inhibitors, counter-screen for SRC3 inhibitor project, cell-based, luminescence, high throughput (AID 588794; in the data active = inhibition above about 30%). Particulars: mammalian cells, VP16-driven luciferase reporter luminescence; at 3.6 µM; hits give high values. For orientation: Counterscreens check selectivity or assay interference.

In experiment [3] the target is Nuclear receptor coactivator 1 (Homo sapiens) (UniProt Q15788). The experiment can be described thus: SRC1 coactivator transcriptional activity inhibitors, confirmation, cell-based, luminescence, quadruplicate (AID 588820;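 active = mean inhibition above 46.68%, the untreated control wells mean plus 3 SD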;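 also: 0% = DMSO wells and 100% = gossypol 36 µM treated wells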). The conditions noted are these: HEK293 GAL4-SRC1 luciferase reporter, at 3.6 µM, hits give high values.
Chain of Nuclear receptor coactivator 1 (Homo sapiens) (Q15788 whole entry, looked up, the tested form may be a part): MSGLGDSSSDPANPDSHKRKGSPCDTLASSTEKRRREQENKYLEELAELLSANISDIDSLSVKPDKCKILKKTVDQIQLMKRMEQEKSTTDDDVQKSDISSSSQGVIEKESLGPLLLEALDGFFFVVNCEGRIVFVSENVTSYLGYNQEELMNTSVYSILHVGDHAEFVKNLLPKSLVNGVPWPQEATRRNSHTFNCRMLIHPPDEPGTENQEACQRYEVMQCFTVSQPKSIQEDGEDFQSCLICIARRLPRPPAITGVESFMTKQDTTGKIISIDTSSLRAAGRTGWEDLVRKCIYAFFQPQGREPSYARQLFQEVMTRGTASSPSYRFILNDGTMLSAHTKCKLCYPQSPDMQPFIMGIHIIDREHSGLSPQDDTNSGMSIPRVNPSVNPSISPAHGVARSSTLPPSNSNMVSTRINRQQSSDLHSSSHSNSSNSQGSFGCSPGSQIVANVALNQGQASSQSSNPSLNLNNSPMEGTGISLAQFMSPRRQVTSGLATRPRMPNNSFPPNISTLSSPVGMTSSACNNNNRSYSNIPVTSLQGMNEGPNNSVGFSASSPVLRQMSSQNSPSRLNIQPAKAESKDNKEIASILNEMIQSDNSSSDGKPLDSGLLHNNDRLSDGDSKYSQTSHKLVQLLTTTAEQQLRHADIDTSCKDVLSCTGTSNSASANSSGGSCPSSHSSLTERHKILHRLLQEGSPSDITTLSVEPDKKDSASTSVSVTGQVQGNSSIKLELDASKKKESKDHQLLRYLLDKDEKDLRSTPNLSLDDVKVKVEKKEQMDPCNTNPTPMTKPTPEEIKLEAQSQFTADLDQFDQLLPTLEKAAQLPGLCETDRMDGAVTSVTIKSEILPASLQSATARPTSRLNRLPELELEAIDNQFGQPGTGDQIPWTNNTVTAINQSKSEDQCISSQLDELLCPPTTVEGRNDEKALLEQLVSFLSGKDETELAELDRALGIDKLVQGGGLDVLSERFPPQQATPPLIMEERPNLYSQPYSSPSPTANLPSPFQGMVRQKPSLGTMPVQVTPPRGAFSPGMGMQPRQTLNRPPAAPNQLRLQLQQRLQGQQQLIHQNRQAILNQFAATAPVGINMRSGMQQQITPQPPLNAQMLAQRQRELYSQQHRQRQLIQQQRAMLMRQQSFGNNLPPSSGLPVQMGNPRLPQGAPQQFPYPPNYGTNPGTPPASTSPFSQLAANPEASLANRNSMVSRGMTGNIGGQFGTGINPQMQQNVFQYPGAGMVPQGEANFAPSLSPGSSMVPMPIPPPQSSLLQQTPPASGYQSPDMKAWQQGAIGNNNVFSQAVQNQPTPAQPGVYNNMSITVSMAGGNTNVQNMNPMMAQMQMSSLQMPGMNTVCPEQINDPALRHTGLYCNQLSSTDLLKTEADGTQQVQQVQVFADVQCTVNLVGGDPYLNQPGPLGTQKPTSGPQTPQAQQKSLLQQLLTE
The nature of experiment [4]: VP16 transactivation inhibitors, counter-screen for SRC1 inhibitor project, cell-based, luminescence, high throughput (AID 588824). Particulars: cell-based VP16 transactivation luciferase luminescence; at 3.6 µM; hits give high values.
A short description of experiment [5]: StAR promoter reporter inhibitors, counter-screen for LRH-1 inverse agonist project, cell-based, luminescence, high throughput (AID 651611; in the data active = inhibition above about 28%). The conditions noted are these: StAR promoter luciferase reporter counterscreen, at 3.6 µM, hits give high values.
In experiment [6] the target is Nuclear receptor subfamily 5 group A member 2 (Homo sapiens) (UniProt O00482). Briefly: LRH-1 (NR5A2) inverse agonists, retest, confirmation, cell-based, luminescence (AID 651613; in the data active = inhibition above about 42%;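 also: HEK293T cells co-transfected with LRH-1 and StAR promoter luciferase reporter; 0% = vehicle wells and 100% = parental cells lacking receptor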). The conditions noted are these: cell-based LRH-1 luciferase reporter, inverse agonism; at 3.6 µM; hits give high values.
Chain of Nuclear receptor subfamily 5 group A member 2 (Homo sapiens) (O00482 whole entry, looked up): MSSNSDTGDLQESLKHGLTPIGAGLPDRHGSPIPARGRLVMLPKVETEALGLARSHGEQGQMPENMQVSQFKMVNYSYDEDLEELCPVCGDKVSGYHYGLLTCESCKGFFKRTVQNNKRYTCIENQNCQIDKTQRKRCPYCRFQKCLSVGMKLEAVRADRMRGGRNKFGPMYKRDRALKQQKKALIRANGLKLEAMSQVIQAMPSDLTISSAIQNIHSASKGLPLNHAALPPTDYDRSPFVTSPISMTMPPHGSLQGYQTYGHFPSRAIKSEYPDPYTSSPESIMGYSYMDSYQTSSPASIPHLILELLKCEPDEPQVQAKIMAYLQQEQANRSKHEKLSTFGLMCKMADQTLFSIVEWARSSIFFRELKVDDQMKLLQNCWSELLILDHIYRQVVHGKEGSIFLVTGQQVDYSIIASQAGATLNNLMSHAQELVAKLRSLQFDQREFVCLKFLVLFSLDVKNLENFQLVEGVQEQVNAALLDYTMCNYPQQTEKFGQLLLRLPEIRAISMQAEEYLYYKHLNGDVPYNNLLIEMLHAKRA
For experiment [7], the target named is Steroidogenic factor 1 (Homo sapiens) (UniProt Q13285). Briefly: SF1 (NR5A1) inverse agonists, counter-screen for LRH-1 inverse agonist project, cell-based, luminescence, high throughput (AID 651614; in the data active = inhibition above about 44%;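 also: cells cotransfected with StAR promoter reporter and SF1 expression vector; 0% = vehicle on cells with receptor and 100% = vehicle on cells lacking receptor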). The conditions noted are these: cell-based SF1 luciferase reporter, at 3.6 µM, hits give high values.
Chain of Steroidogenic factor 1 (Homo sapiens) (Q13285 whole entry, looked up, the tested form may be a part): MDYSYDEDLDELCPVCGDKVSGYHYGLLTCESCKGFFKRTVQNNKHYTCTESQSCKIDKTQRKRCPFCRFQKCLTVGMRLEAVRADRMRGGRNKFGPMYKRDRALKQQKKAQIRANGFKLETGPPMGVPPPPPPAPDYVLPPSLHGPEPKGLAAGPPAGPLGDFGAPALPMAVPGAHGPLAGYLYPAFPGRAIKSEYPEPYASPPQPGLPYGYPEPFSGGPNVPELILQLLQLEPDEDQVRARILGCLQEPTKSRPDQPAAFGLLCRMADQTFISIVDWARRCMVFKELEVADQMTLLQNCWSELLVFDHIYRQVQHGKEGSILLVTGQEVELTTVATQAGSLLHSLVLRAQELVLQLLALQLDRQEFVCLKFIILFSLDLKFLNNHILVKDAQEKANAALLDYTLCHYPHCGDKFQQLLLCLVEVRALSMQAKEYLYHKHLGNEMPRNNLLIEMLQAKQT
A short description of experiment [8]: VP16 transactivation reporter inhibitors, counter-screen for LRH-1 inverse agonist project, cell-based, luminescence, high throughput (AID 651615; in the data active = inhibition above about 33%). The conditions noted are these: Gal4-VP16 luciferase reporter cells, at 3.6 µM, hits give high values.

SMILES strings stand for the structures. A number with no mark means an inactive call. Calls of active or inactive are those of the source. Rule as the data show it, unless noted: active = inhibition above about 25%; inactive = the rest.

Broadly, the inhibition is the change of the read-out against control, counted positive when it falls.

Chain of Nuclear receptor coactivator 3 (Homo sapiens) (Q9Y6Q9 whole entry, looked up, the tested form may be a part): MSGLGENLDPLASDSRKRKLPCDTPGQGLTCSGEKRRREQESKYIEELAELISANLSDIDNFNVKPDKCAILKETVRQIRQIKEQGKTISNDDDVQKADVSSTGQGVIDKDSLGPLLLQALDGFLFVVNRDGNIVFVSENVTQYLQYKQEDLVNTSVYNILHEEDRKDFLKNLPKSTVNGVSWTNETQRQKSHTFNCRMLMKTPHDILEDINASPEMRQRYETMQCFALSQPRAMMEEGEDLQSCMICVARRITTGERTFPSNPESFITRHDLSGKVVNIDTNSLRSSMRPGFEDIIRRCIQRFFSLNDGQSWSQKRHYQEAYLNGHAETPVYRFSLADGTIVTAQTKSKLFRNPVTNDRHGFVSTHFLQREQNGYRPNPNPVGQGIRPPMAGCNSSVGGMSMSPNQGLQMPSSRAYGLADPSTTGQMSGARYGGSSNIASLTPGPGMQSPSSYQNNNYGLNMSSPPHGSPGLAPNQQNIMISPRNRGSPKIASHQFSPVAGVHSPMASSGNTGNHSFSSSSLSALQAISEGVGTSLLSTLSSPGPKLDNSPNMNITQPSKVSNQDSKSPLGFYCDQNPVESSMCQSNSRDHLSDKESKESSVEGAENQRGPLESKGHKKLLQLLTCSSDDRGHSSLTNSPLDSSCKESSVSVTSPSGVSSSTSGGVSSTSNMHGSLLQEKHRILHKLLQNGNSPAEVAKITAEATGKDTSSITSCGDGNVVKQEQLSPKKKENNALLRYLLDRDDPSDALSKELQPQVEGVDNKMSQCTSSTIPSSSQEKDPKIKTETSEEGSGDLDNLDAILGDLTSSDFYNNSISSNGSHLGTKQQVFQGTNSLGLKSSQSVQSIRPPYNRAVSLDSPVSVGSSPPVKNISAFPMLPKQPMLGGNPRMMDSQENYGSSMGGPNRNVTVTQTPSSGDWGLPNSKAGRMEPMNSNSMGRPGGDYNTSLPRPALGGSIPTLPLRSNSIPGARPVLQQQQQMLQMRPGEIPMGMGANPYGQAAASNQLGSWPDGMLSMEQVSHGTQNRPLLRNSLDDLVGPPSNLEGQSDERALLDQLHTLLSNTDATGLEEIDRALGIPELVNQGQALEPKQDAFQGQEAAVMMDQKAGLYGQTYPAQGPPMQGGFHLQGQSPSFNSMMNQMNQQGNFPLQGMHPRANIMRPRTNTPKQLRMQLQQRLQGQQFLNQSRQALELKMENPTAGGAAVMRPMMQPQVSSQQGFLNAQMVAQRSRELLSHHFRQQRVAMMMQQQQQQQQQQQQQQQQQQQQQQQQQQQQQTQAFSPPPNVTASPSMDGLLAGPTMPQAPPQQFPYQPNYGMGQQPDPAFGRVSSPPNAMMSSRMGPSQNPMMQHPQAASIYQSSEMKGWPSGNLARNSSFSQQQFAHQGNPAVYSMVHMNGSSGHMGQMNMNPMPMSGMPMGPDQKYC

For the compound `Cc1c(C)c2cccnc2c2ncccc12`, the inhibition is 88.2% (active) in experiment [1]; 65.7% (active) in experiment [2]; 72.8% (active) in experiment [3]; 65.7% (active) in experiment [4]; 89.9% (active) in experiment [5]; 108% (active) in experiment [6]. For the same compound, the inhibition is 91.9% (active) in experiment [7] and 64.1% (active) in experiment [8].

As for `CCC(C)N(CC(=O)Nc1cccc(C)c1C)C(=O)CCl` (stereo unspecified), the inhibition in experiment [1] is 80% (active); in experiment [2] it was 67% (active); in experiment [3], 52% (active); in experiment [4] it was 71% (active); in experiment [5], 69.2% (active); in experiment [6] it was 84.8% (active). Also, the results for the inhibition in experiment [7] and in experiment [8] were 78.8% (active) and 77.9% (active), respectively.

For `CCCCC(=O)NC(c1ccc(Cl)cc1Cl)c1ccc2cccnc2c1O` (stereo unspecified), the inhibition is 39.4% in experiment [1]; 24.5% in experiment [2]; 27.4% in experiment [3]; 27.2% (active) in experiment [4]; 64% (active) in experiment [5]; 82% (active) in experiment [6]. For the same compound, the inhibition in experiment [7] is 60.9% (active); in experiment [8], 71.7% (active).

`CC1CC(C)C[N+](=C2C=C(N3CCCC3)CC(C)(C)C2)C1` (stereo unspecified): the inhibition was 26.9% in experiment [1]; 66.7% (active) in experiment [2]; 28.9% in experiment [3]; 71.5% (active) in experiment [4]; 38.9% (active) in experiment [5]; 110% (active) in experiment [6]. The inhibition was 79.1% (active) in experiment [7] and 91.2% (active) in experiment [8].

`CC#CC[N+](C)(C)CCCCCCCCCCCC`: the inhibition in experiment [1] was 32.2%; in experiment [2], 39.2% (active); in experiment [3], 22.1%; in experiment [4] it was 32.1% (active); in experiment [5], 33% (active); in experiment [6], 65.2% (active). In addition, the inhibition in experiment [7] is 65.9% (active); in experiment [8], 63.5% (active).

With `Cc1cccc(C(=O)Nc2sc3c(c2C(=O)O)CCCC3)c1`, the inhibition in experiment [1] is 37.5%; in experiment [2] it was 59.1% (active); in experiment [3] it was 25.5%; in experiment [4] it was 58.2% (active); in experiment [5] it was 53.6% (active); in experiment [6], 85.8% (active). Also, the inhibition in experiment [7] was 82.3% (active); in experiment [8] it was 68.9% (active).

As to `CN(C(=O)OC(C)(C)C)c1ccc(-c2nc3ccccc3s2)cc1`, the inhibition is 87.1% (active) in experiment [1]; 84.5% (active) in experiment [2]; 78.8% (active) in experiment [3]; 76.6% (active) in experiment [4]; 75.6% (active) in experiment [5]; 80.9% (active) in experiment [6]. Further, the results for the inhibition in experiment [7] and in experiment [8] were 77.3% (active) and 78.5% (active), respectively.

With `O=C(NC(Nc1nc2ccc([N+](=O)[O-])cc2s1)(C(F)(F)F)C(F)(F)F)c1cccnc1`, the inhibition in experiment [1] was 62.8% (active); in experiment [2] it was 75.3% (active); in experiment [3] it was 26.9%; in experiment [4], 75.3% (active); in experiment [5], 81.4% (active); in experiment [6], 104% (active). Besides, the inhibition in experiment [7] is 95.1% (active); in experiment [8] it was 88.7% (active).

`CN(C)c1ncnc2c1nnn2C1OC(CO)C(O)C1O` (stereo unspecified): the inhibition in experiment [1] was 82.7% (active); in experiment [2], 81.1% (active); in experiment [3], 29.6%; in experiment [4], 81% (active); in experiment [5], 91.3% (active); in experiment [6] it was 105% (active). The inhibition was 93.5% (active) in experiment [7] and 88.8% (active) in experiment [8].

As to `CCc1ccccc1Nc1nn2c(=O)c3ccc(C(=O)NCc4ccccn4)cc3nc2s1`, the inhibition in experiment [1] is 33.3%; in experiment [2], 61.3% (active); in experiment [3] it was 42%; in experiment [4], 59.9% (active); in experiment [5], 57.3% (active); in experiment [6], 67.3% (active). Also, the figures for the inhibition in experiment [7] and in experiment [8] were 76% (active) and 72% (active), respectively.

Turning to `CN(C)c1ccc(/C=C/c2ccc3c4ccccc4ccc3[n+]2-c2ccccc2)cc1`, the inhibition in experiment [1] is 70.9% (active); in experiment [2] it was 82.3% (active); in experiment [3] it was 50.2% (active); in experiment [4] it was 79.4% (active); in experiment [5], 71.9% (active); in experiment [6] it was 104% (active). Also, the values for the inhibition in experiment [7] and in experiment [8] were 92.5% (active) and 83% (active), respectively.

Turning to `CCOC(=O)c1cc2c(=Cc3ccc(N(C)C)cc3)c3ccccc3n2[n+]1C`, the inhibition in experiment [1] is 46.2% (active); in experiment [2], 63.4% (active); in experiment [3], 22.9%; in experiment [4] it was 59.5% (active); in experiment [5], 49.3% (active); in experiment [6], 105% (active). Also, the values for the inhibition in experiment [7] and in experiment [8] were 85.7% (active) and 90.4% (active), respectively.

In the case of `N=c1c2c(n(Cc3ccc(Cl)c(Cl)c3)c3c1CCC3)CCCC2`, the inhibition in experiment [1] is 44.7% (active); in experiment [2] it was 74.8% (active); in experiment [3], 62.8% (active); in experiment [4], 74.8% (active); in experiment [5], 61.2% (active); in experiment [6], 109% (active). Moreover, the inhibition is 84.6% (active) in experiment [7] and 90.7% (active) in experiment [8].

For `CCOC(=O)C(C(C)=O)c1c(Br)c(O)c(O)c2c(C(=O)c3ccc(C)cc3)coc12` (stereo unspecified), the inhibition in experiment [1] was 57.6% (active); in experiment [2] it was 12.5%; in experiment [3], 12.7%; in experiment [4], 31.2% (active); in experiment [5], 60.4% (active); in experiment [6], 94.8% (active). The inhibition in experiment [7] was 83.7% (active); in experiment [8] it was 81.6% (active).

On to `CN(Cc1cnc2nc(N)nc(N)c2n1)c1ccc(C(=O)N[C@@H](CCC(=O)O)C(=O)O)cc1`, for which the inhibition in experiment [1] is 66.7% (active); in experiment [2] it was 12.6%; in experiment [3], 35%; in experiment [4], 8.93%; in experiment [5], 76.9% (active); in experiment [6], 54.9% (active). The inhibition in experiment [7] is 55.4% (active); in experiment [8], 22.7%.

On to `Cc1ccnc2c1ccc1c(C)ccnc12`, for which the inhibition was 86.2% (active) in experiment [1]; 54.3% (active) in experiment [2]; 73.3% (active) in experiment [3]; 61.9% (active) in experiment [4]; 88.8% (active) in experiment [5]; 108% (active) in experiment [6]. Besides, the inhibition in experiment [7] is 87% (active); in experiment [8], 65.1% (active).

Take `CCc1ccc(-n2cc(-c3ccc(F)cc3)[n+]3c2SCCC3)cc1`: the inhibition in experiment [1] was 17.1%; in experiment [2] it was 32.1% (active); in experiment [3], 19.1%; in experiment [4] it was 35.4% (active); in experiment [5] it was 18.4%; in experiment [6], 67.7% (active). In addition, the inhibition was 60.9% (active) in experiment [7] and 48.4% (active) in experiment [8].
